USP7 block: blocks human USP7 ubiquitin-rhodamine cleavage | Q93009 | 47,000 tested, 0.3% active | inhibition, % at 20 µM | purified USP7, Ub-rhodamine cleavage fluorescence
Target sequence (Q93009 whole entry, looked up): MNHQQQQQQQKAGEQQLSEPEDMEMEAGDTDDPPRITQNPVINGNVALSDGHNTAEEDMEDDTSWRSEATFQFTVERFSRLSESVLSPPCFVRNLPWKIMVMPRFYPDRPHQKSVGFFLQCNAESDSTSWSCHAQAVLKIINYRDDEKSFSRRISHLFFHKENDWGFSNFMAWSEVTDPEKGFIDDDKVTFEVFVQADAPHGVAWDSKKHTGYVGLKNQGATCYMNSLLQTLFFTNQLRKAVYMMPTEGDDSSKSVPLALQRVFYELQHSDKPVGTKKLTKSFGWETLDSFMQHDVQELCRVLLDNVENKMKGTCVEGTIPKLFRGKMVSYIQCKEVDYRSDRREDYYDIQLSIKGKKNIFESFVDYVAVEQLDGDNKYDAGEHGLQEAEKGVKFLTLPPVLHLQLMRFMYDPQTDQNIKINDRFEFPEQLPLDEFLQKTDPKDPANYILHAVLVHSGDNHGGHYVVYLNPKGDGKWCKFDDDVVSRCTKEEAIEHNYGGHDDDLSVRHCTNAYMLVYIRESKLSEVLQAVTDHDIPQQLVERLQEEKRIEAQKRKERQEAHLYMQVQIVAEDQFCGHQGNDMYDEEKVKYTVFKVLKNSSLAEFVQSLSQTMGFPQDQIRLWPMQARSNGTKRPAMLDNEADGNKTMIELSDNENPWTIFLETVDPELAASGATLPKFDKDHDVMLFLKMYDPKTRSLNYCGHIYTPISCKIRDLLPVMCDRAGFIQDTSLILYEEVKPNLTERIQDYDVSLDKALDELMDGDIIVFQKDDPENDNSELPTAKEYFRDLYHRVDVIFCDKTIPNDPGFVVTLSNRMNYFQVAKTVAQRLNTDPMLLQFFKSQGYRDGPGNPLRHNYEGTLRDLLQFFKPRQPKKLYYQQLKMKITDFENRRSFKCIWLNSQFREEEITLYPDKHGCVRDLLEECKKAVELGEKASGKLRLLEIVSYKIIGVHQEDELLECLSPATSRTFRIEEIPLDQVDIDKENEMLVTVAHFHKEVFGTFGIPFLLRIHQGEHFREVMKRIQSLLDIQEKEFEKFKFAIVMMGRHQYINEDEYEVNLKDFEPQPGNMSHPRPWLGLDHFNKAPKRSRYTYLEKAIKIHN
OTUD3 block: blocks human OTUD3 ubiquitin-rhodamine cleavage. 47,000 tested, 0.7% active. Q5T2D3. inhibition, % at 25 µM. purified OTUD3, Ub-rhodamine fluorescence, 2 h
USP8 inh: blocks human USP8 ubiquitin-rhodamine cleavage; AID 1645853; purified USP8, Ub-rhodamine cleavage fluorescence, 30 min; inhibition, % at 20 µM; P40818; 47,000 tested, 4.2% active
USP10 block: blocks human USP10 ubiquitin-rhodamine cleavage; 47,000 tested, 1.1% active; purified USP10, Ub-rhodamine fluorescence, 60 min; Q14694; inhibition, % at 20 µM
UCHL1 inh: blocks human UCHL1 ubiquitin-rhodamine cleavage; P09936; inhibition, % at 20 µM; purified UCHL1, Ub-rhodamine cleavage fluorescence; 47,000 tested, 0.2% active
Large screens that a line does not name were inactive. Hits are enriched below; roughly 5% of the tested compounds scored in any of these assays. Rule as the data show it: active = inhibition above about 30%; inactive = the rest.

Cc1ccc(S(=O)(=O)c2cnc3ccc(F)cc3c2N2CCCC2)cc1	none
CCCn1c(-c2ccccc2)cn2c3c(=O)[nH]c(=O)n(C)c3nc12	none
COc1ccc(C2NC(=O)NC(C)=C2C(=O)OC2CCCC2)cc1OC (stereo not drawn)	USP8 inh 35
O=C(Cn1c(=O)n(CC2CCC(C(=O)NC3CCCC3)CC2)c(=O)c2ccccc21)NCc1ccco1 (stereo not drawn)	OTUD3 block 58
O=C(C1CCCC1)N1CCCC2(COCCN(CC3CC3)C2)C1 (stereo not drawn)	none
O=C1N(Cc2ccccc2)C(=O)C2(Cc3ccccc3)CCCN12 (stereo not drawn)	none
C=C1CCC2C(C)(CCC=C(C)C)C(OC(C)=O)CCC2(C)C1Cc1c(O)c(C)c(C)oc1=O (stereo not drawn)	USP10 block 31.9
CCOc1ccc(C(=O)N2CCC(Nc3cccnc3)C2)cc1 (stereo not drawn)	USP8 inh 49.0
Cc1oc(-c2[nH]ncc2C(=O)N2CCCC2)cc1S(=O)(=O)NCc1cccc(F)c1	none
COc1cc(NC(=O)Cn2c(=O)n(CC3CCC(C(=O)NC4CCCC4)CC3)c(=O)c3ccccc32)cc(OC)c1 (stereo not drawn)	OTUD3 block 43
Cc1cccc(-n2cnc(C(=O)NCc3ccc(F)cc3)c2)n1	USP8 inh 34
COc1ccccc1C(=O)N1CC2CN(S(=O)(=O)c3ccc(C)cc3)CC(C1)O2	none
O=[N+]([O-])c1ccc2nc3c(c(-c4ccccc4)c2c1)CNCC3	USP8 inh 82
Cn1c(C2CCN(C(=O)c3ccc(Cl)cc3)C2)nc2ccncc21 (stereo not drawn)	none
Cc1c(NC(=O)Cc2cccs2)cccc1-n1cnnn1	USP8 inh 50.7
COc1ccc(Oc2nc(F)c(Cl)c3c2N(CC2CCCO2)CCS3(=O)=O)cc1 (stereo not drawn)	USP8 inh 68.9
O=S1(=O)CCN(Cc2ccccc2)c2c(OCC3CCCO3)nc(F)c(Cl)c21 (stereo not drawn)	none
Cc1cc(C(=O)N2CCN(c3ccc(CN4CCC(N(C)C)CC4)cn3)CC2)n(C(C)(C)C)n1	none
O=C(c1ccco1)C1C2C(=O)N(c3ccc(Br)cc3)C(=O)C2C2c3ccccc3C=CN12 (stereo not drawn)	USP8 inh 46.1
O=c1[nH]c(-c2ccncc2)nc2c1CCN(Cc1cccn1-c1cccnc1)C2	USP8 inh 58
COc1ccc(Cl)c2sc(N3CCN(C(=O)c4ccn(C)n4)CC3)nc12	none
COc1ccccc1CC(=O)Nc1cnc(-c2ccc(C)cc2)nc1	none
O=C(Nc1cccc(-c2noc(C3CC3)n2)c1)C1CC(=O)N(c2ccccc2)C1 (stereo not drawn)	USP8 inh 36
O=C(c1ccc2cc[nH]c2c1)N1CCC(Nc2cccnc2)C1 (stereo not drawn)	OTUD3 block 55.0, USP8 inh 83.2
O=C1c2[nH]nc(-c3ccccc3O)c2C(c2ccc(F)cc2)N1Cc1ccco1 (stereo not drawn)	USP8 inh 71
COCC1c2c(cnn2CC2CC2)CCN1C(=O)c1cnccn1 (stereo not drawn)	none
CCC(C)N1CNc2c(c(=O)[nH]c(=O)n2Cc2ccco2)C1 (stereo not drawn)	USP10 block 31
CCCC(C)NC(=O)COC(=O)c1cc(-c2ccc(Cl)cc2)nc2ccccc12 (stereo not drawn)	none
Cc1ccc(NC(=O)CCc2nnc3c(=O)n(-c4cc(C)cc(C)c4)ccn23)cc1	USP8 inh 42
O=C(Nc1ccc(F)cc1)Nc1ccc(NC(=O)c2ccccc2O)cc1	USP8 inh 52
O=C(c1cc(-c2ccccc2)n[nH]1)N1CCC(Nc2cccnc2)C1 (stereo not drawn)	USP8 inh 58.4
COc1ccccc1C(=O)N1CCC(S(=O)(=O)c2ccc(-c3ccco3)cc2)CC1	USP8 inh 53
COc1ccccc1NC(=O)Nc1ccc(NC(=O)c2ccccc2O)cc1	USP8 inh 85
CCN1CCc2nc(NC(=O)COc3ccc(Nc4ccccc4)cc3)sc2C1	USP8 inh 79
CN1C(=O)C(C)(C)c2cc(S(=O)(=O)NC(C(=O)N3CCc4ccccc43)c3ccccc3)ccc21 (stereo not drawn)	none
Cc1csc2ncc(C(=O)N3CCN(c4ccccc4F)CC3)c(=O)n12	OTUD3 block 38
COc1ccccc1NC(=O)c1cc(Br)cc(Cc2ccccc2)c1O	USP8 inh 49
Cc1c(C)n(-c2ccc(Br)cn2)c2ncn(Cc3ccccc3)c(=N)c12	USP8 inh 44
CC1(O)C(=O)C=Cc2c1ccc(O)c2CO (stereo not drawn)	none
CC(C)C1=C[C@@H]2c3c([nH]c(=O)[nH]c3=O)O[C@]2(C)CC1	none
Cc1ccc(CNC(=O)C2Oc3ccccc3NC2=O)cc1 (stereo not drawn)	none
Cc1nc(CC(=O)Nc2cc(F)cc(F)c2)sc1C(=O)NC1CC1	USP8 inh 61
CC(C)Cn1nc(C(=O)N(CCc2cccs2)Cc2cccs2)c2ccccc2c1=O	none
Cc1cc(C)cc(-n2ccn3c(CCC(=O)Nc4cccc(F)c4)nnc3c2=O)c1	none
CC(C(=O)Nc1cccc(F)c1)C1CCN(C(=O)Nc2ccc(F)cc2)CC1 (stereo not drawn)	none
Cc1ccc(C)n1-c1ccsc1-c1cc(N)n[nH]1	none
CCc1ccc(NC(=O)CCc2nc3cccnc3n2Cc2ccccc2)cc1	OTUD3 block 45.8, USP8 inh 34.6
Cc1nc(-c2cccc(NC(=O)C3CC(=O)N(c4cccc(Cl)c4)C3)c2)no1 (stereo not drawn)	USP8 inh 31
Cc1ccc(NC(=O)c2cnc(N3CCOCC3)nc2)cc1C	none (no result: USP7 block)
COc1ccccc1CC(=O)Nc1cnc(-c2ccc(F)cc2)nc1	USP8 inh 30
Cc1ccc(C2c3c(-c4ccccc4O)n[nH]c3C(=O)N2Cc2ccco2)cc1 (stereo not drawn)	USP8 inh 58
CCc1ccc(NC(=O)CSc2ccc(N3CCC(C(=O)NC4CC4)CC3)nn2)cc1	OTUD3 block 38, USP8 inh 81
Cc1nc2c(-c3ccc(Cl)cc3)c[nH]n2c(=O)c1Cc1ccccc1	USP10 block 65
CCc1nc(-c2cccc(NC(=O)C3CC(=O)N(c4ccc(C)c(C)c4)C3)c2)no1 (stereo not drawn)	USP8 inh 39
O=C(CSc1ncnc2c1c(-c1ccccc1)cn2-c1cccc(F)c1)c1ccccc1	none
Cc1ccc(NC(=O)CCc2nnc3c(=O)n(-c4ccc(C)c(C)c4)ccn23)cc1	none
CCS(=O)(=O)N1CCOC2(CCCN(c3ncccc3F)C2)C1 (stereo not drawn)	none
CCCc1nc2c(sc3nc4c(cc32)COC(C)(C)C4)c(=O)n1CC(=O)Nc1ccccc1C	none
CCCCN1CCN(c2ccc3c(c2)OCO3)C1=O	none
Cn1c(SCC(=O)c2ccc(F)cc2)nnc1-c1cc2ccccc2o1	USP8 inh 41
O=C1CN(C(=O)COC(=O)CCCN2C(=O)c3cccc4cccc(c34)C2=O)c2ccccc2N1	none
O=C(COc1ccccc1-c1nnc(-c2ccccc2)o1)NCc1ccccc1Cl	none
